In PubChem BioAssay (Tox21):
Several values for one entry are separate records, joined by “and”; a condition that tells them apart may be missing. Equal values may be shown once. Records with an inconclusive call do not appear. Activity calls are given as the source filed them. Unless noted, calls come from the whole dose curve.

assay: qHTS assay for small molecules that induce genotoxicity in human embryonic kidney cells expressing luciferase-tagged ATAD5 (AID 651632; active = well fitted activation curve with a large enough effect in the repeat runs; note: nearly all actives have a fitted effect of over 15% in size); conditions: HEK293T ATAD5-luciferase induction, 16 h; series mostly up to 83.3 µM; activation: at the top concentration
Outline: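 Luminescence read-out: after 16 hr compound exposure at 37C, ATAD5-luciferase HEK293T cells received Amplite, 30 min RT, then CCD imaging. A rise in signal marks genotoxic stress.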
% is set by controls: 0 for no effect and ±100 for the full control effect.

Row | Structure (SMILES) | Potency | activation
1 | C=C(c1ccc(C(=O)O)cc1)c1cc2c(cc1C)C(C)(C)CCC2(C)C | inactive | –
2 | CCCCCCCC/C=C\CCCCCCCC(=O)N(C)CC(=O)O | – | 4.69% (inactive)
3 | Clc1ccc(C(Cn2ccnc2)OCc2ccsc2Cl)c(Cl)c1 (stereo not given) | – | -9.42% (inactive)
4 | COc1ccc2sc(C(=O)Nc3nnn[nH]3)c(OC(C)C)c2c1 | – | -9.23% (inactive)
5 | CN(C)c1ccc(N=NS(=O)(=O)O)cc1 | – | -4.53% (inactive)
6 | c1cc(OCC2CO2)cc(OCC2CO2)c1 (stereo not given) | – | -7.42% (inactive)
7 | C=C[C@](C)(O)CC[C@@H]1[C@@]2(C)CCCC(C)(C)[C@@H]2CC[C@@]1(C)O | – | -5.48% (inactive)
8 | CC=O | – | -12.2% [at 95.3 µM] (inactive)
9 | CCN(CC)CCOc1ccc(C(O)(Cc2ccc(Cl)cc2)c2ccc(C)cc2)cc1 (stereo not given) | – | -15.6% (inactive)
10 | CCCCCCOc1cc(C)c(O)c(C)c1C | – | -2.26% [at 95.3 µM] (inactive)
11 | NC(=O)c1nc(-c2cccc(-c3cc(F)ccc3OCC(F)(F)C(F)(F)F)c2)n[nH]1 | – | -10.6% (inactive)
12 | COC(=O)[C@]1(C)CCC[C@@]2(C)[C@H]1CC=C1C=C(C(C)C)CC[C@@H]12 | – | -6.02% (inactive)
13 | O=C1NC2CCCCN2C12CCN(CCCN1c3ccccc3CCc3ccc(Cl)cc31)CC2 (stereo not given) | – | -6.78% (inactive)
14 | NC(=O)C(=O)N/N=C/c1ccc([N+](=O)[O-])o1 | – | -4.38% (inactive)
15 | C[C@]12CC[C@H]3C(=CCc4cc(O)ccc43)[C@@H]1CCC2=O | – | -6.46% (inactive)
16 | O=C1Nc2ccc(Cl)cc2[C@@](C#CC2CC2)(C(F)(F)F)O1 | – | -12.8% (inactive)
17 | CC(C)(C)CC(C)(C)c1ccccc1O | – | -8.97% [at 95.3 µM] (inactive)
18 | NC1(c2ccc(-c3nc4ccn5c(=O)[nH]nc5c4cc3-c3ccccc3)cc2)CCC1 | – | -1.05% (inactive)

assay: qHTS assay for small molecule agonists of the p53 signaling pathway - cell viability (AID 651633); conditions: p53RE-bla HCT-116 viability, ATP luminescence, 16 h; series mostly up to 83.3 µM; activity change, negative = cytotoxicity: at the top concentration; note: nearly all actives have a fitted effect of over 30% in size; note: potency is the fitted concentration of half-maximal effect;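 for activity change, negative = cytotoxicity: p53RE-bla HCT reporter cells with a stable beta-lactamase p53 reporter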
Outline: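 Viability counter-read: CellTiter-Glo luminescence (30 min, room temperature) in the same p53RE-bla plates. These plates had been exposed to compounds for 16 h at 37 C.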

Row | Structure (SMILES) | Potency | activity change, negative = cytotoxicity
19 | O=C1c2c(O)ccc(O)c2C(=O)c2c(NCCNCCO)ccc(NCCNCCO)c21 | 4.52 µM (active) | –
20 | COC(=O)C1=C(C)NC(C)=C(C(=O)OCCCN2CCC(c3ccccc3)(c3ccccc3)CC2)C1c1cccc([N+](=O)[O-])c1 (stereo not given) | 26.6 µM (active) | –
21 | S=C(SSSSSSC(=S)N1CCCCC1)N1CCCCC1 | – | -4.99% [at 39.1 µM] (inactive)
22 | Cc1cc(Nc2ccc(O)cc2)ccc1N | – | -16.9% (inactive)
23 | NCCCC(O)(P(=O)(O)O)P(=O)(O)O | – | -14.7% (inactive)
24 | SCCCCCCCCS | – | 13.8% (inactive)

assay: qHTS assay for small molecules that induce genotoxicity in human embryonic kidney cells expressing luciferase-tagged ATAD5 - cell viability (AID 651634); conditions: HEK293T ATAD5-luc cells viability, CellTiter-Fluor, 15.5 h; series mostly up to 83.3 µM; activity, negative = cytotoxicity: at the top concentration; note: nearly all actives have a fitted effect of over 25% in size; note: potency is the fitted concentration of half-maximal effect
Outline: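 HEK293T ATAD5-luc cells, 2,000/well; compound 15.5 hr, 37C/5% CO2; CellTiter-Fluor 30 min, 37C; fluorescence read.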

Row | Structure (SMILES) | Potency | activity, negative = cytotoxicity
25 | CN(C)c1ccc(N=Nc2ccccc2C(=O)O)cc1 | 54.5 µM (active) | –
26 | O=C1c2c(O)ccc(O)c2C(=O)c2c(NCCNCCO)ccc(NCCNCCO)c21 | 9.02 µM (active) | –
27 | CCCCOc1ccc(C(=O)CCN2CCCCC2)cc1 | – | -11.3% [at 39.1 µM] (inactive)
28 | Cc1cc2c(C(C)C)c(O)c(O)c(C=O)c2c(O)c1-c1c(C)cc2c(C(C)C)c(O)c(O)c(C=O)c2c1O | 13.3 µM (active) | –
29 | CC(=O)OC(OC(C)=O)c1ccc([N+](=O)[O-])o1 | 62.2 µM (active) | –
30 | COC(=O)C1=C(C)NC(C)=C(C(=O)OCCCN2CCC(c3ccccc3)(c3ccccc3)CC2)C1c1cccc([N+](=O)[O-])c1 (stereo not given) | 23.7 µM (active) | –
31 | N#CSCSc1nc2ccccc2s1 | – | -14.3% (inactive)
32 | Cc1cc(Nc2ccc(O)cc2)ccc1N | 27.2 µM (active) | –
33 | NCCCC(O)(P(=O)(O)O)P(=O)(O)O | – | -8.72% (inactive)
34 | Oc1ccc(-c2ccc(O)cc2)cc1 | – | -23.6% [at 95.3 µM] (inactive)
35 | NC(=O)C(=O)N/N=C/c1ccc([N+](=O)[O-])o1 | – | 14.4% (inactive)
36 | C[C@H]1O[C@@H](O[C@H]2[C@@H](O)C[C@H](O[C@H]3[C@@H](O)C[C@H](O[C@H]4CC[C@@]5(C)[C@H](CC[C@@H]6[C@@H]5C[C@@H](O)[C@]5(C)[C@@H](C7=CC(=O)OC7)CC[C@]65O)C4)O[C@@H]3C)O[C@@H]2C)C[C@H](O)[C@@H]1O | 168 nM (active) and 48.6 nM (active) and 42.8 nM (active) | –
37 | CN(C)CCCN1c2ccccc2CCc2ccccc21 | inactive | –

assay: qHTS assay for small molecule disruptors of the mitochondrial membrane potential - cell viability (AID 720634); conditions: HepG2 viability, ATP luminescence (CellTiter-Glo), 1 h; series mostly up to 83.2 µM; activity change, negative = cytotoxicity: at the top concentration; note: nearly all actives have a fitted effect of over 20% in size; note: potency is the fitted concentration of half-maximal effect;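 for activity change, negative = cytotoxicity: human HepG2 liver cancer cells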
Outline: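 Luminescence from CellTiter-Glo (ATP content) gave viability in HepG2 cells, read in the same wells as the MMP dye assay after 1 hr compound exposure at 37 C.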

Row | Structure (SMILES) | activity change, negative = cytotoxicity | Potency
38 | C=C(c1ccc(C(=O)O)cc1)c1cc2c(cc1C)C(C)(C)CCC2(C)C | -4.34% (inactive) | –
39 | CN1[C@@H]2CC[C@@H]1CC(OC(=O)C(CO)c1ccccc1)C2 (stereo not given in full) | 15.3% (inactive) | –
40 | CN(C)c1ccc(N=Nc2ccccc2C(=O)O)cc1 | 5.69% (inactive) | –
41 | O=C1c2c(O)ccc(O)c2C(=O)c2c(NCCNCCO)ccc(NCCNCCO)c21 | 38.2% [at 39.1 µM] (inactive) | –
42 | Clc1ccc(C(Cn2ccnc2)OCc2ccsc2Cl)c(Cl)c1 (stereo not given) | -16.6% (inactive) | –
43 | CCCCOc1ccc(C(=O)CCN2CCCCC2)cc1 | 38.8% [at 39.1 µM] (inactive) | –
44 | COc1ccc2sc(C(=O)Nc3nnn[nH]3)c(OC(C)C)c2c1 | 10% (inactive) | –
45 | Cc1c(-c2ccc(O)cc2)n(Cc2ccc(OCCN3CCCCCC3)cc2)c2ccc(O)cc12 | -2.5% (inactive) | –
46 | c1cc(OCC2CO2)cc(OCC2CO2)c1 (stereo not given) | 13.1% (inactive) | –
47 | Cc1cc2c(C(C)C)c(O)c(O)c(C=O)c2c(O)c1-c1c(C)cc2c(C(C)C)c(O)c(O)c(C=O)c2c1O | -16.6% (inactive) | –
48 | COC(=O)C1=C(C)NC(C)=C(C(=O)OCCCN2CCC(c3ccccc3)(c3ccccc3)CC2)C1c1cccc([N+](=O)[O-])c1 (stereo not given) | -6.93% (inactive) | –
49 | CCN(CC)CCOc1ccc(C(O)(Cc2ccc(Cl)cc2)c2ccc(C)cc2)cc1 (stereo not given) | -11.9% (inactive) | –
50 | N#CSCSc1nc2ccccc2s1 | -3.4% (inactive) | –
51 | S=C(SSSSSSC(=S)N1CCCCC1)N1CCCCC1 | 3.32% [at 39.1 µM] (inactive) | –
52 | CCCCCCOc1cc(C)c(O)c(C)c1C | – | 27.6 µM (active)
53 | COC(=O)[C@]1(C)CCC[C@@]2(C)[C@H]1CC=C1C=C(C(C)C)CC[C@@H]12 | -13.9% (inactive) | –
54 | O=C1NC2CCCCN2C12CCN(CCCN1c3ccccc3CCc3ccc(Cl)cc31)CC2 (stereo not given) | 5.06% (inactive) | –
55 | NCCCC(O)(P(=O)(O)O)P(=O)(O)O | 2.17% (inactive) | –
56 | Oc1ccc(-c2ccc(O)cc2)cc1 | 12% [at 95.3 µM] (inactive) | –
57 | CNCC[C@H](Oc1cccc2ccccc12)c1cccs1 | -1.79% (inactive) | –
58 | SCCCCCCCCS | 10.4% (inactive) | –
59 | CN1[C@@H]2CC[C@H]1CC(OC(=O)C(CO)c1ccccc1)C2 (stereo not given in full) | – | inactive
60 | O=C1Nc2ccc(Cl)cc2[C@@](C#CC2CC2)(C(F)(F)F)O1 | – | 29.8 µM (active)
61 | C[C@H]1O[C@@H](O[C@H]2[C@@H](O)C[C@H](O[C@H]3[C@@H](O)C[C@H](O[C@H]4CC[C@@]5(C)[C@H](CC[C@@H]6[C@@H]5C[C@@H](O)[C@]5(C)[C@@H](C7=CC(=O)OC7)CC[C@]65O)C4)O[C@@H]3C)O[C@@H]2C)C[C@H](O)[C@@H]1O | – | inactive
62 | CC1=C(/C=C/C(C)=C/C=C/C(C)=C\C=O)C(C)(C)CCC1 | -6.75% (inactive) | –
63 | CC(C)(C)CC(C)(C)c1ccccc1O | – | 27.4 µM (active)
64 | CN(C)CCCN1c2ccccc2CCc2ccccc21 | – | inactive
65 | NC1(c2ccc(-c3nc4ccn5c(=O)[nH]nc5c4cc3-c3ccccc3)cc2)CCC1 | 13.5% (inactive) | –
